Measurements as given in PubChem BioAssay AID836 (Columbia University Molecular Screening Center, 2007).
The campaign covered roughly 91,000 compounds. About 160 (0.18%) were called active.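 Rule for the calls: active = inhibition above the batch mean plus 3 SD and confirmed as a hit by visual image inspection (cut at about 30% in these data, passing the limit was not always enough); inconclusive = above the inhibition threshold but rejected on visual inspection; inactive = the rest.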 For the sample, actives were picked, then their nearest neighbours and some compounds at random.

Test: modifiers of F-actin cytoskeleton organization, primary screen, imaging, HUVEC, phalloidin staining, high-content imaging (AID 836)
Conditions: HUVEC TNFa F-actin phalloidin imaging, at 2 µM, stronger effect = higher value

| SMILES | inhibition |
| --- | --- |
| COc1ccc(Nc2nc(-c3ccccc3)cs2)cc1 | 11.3% (inactive) |
| Cc1ccc(-c2csc(N(Cc3ccco3)C(=O)c3cccs3)n2)cc1 | 5.4% (inactive) |
| N#C/C(=C(/O)COc1cccc2ccccc12)c1nc2ccccc2[nH]1 | -7.4% (inactive) |
| Cc1ccc2nc(Nc3ccccc3O)nc(-c3ccccc3)c2c1 | -0.7% (inactive) |
| O=C(COc1ccc(Br)cc1F)NC1CCN(Cc2ccccc2)CC1 | -0.2% (inactive) |
| COc1ccc(O)c(C(=O)c2cnc3onc(C(C)C)c3c2)c1 | 0.9% (inactive) |
| Cc1cccc(NC(=O)c2ccc(OCC(=O)NCc3ccccc3)cc2)c1C | 4.9% (inactive) |
| CN(C)Cc1ccccc1C1(O)c2ccccc2CSc2ccccc21 (stereo unspecified) | -10.2% (inactive) |
| COc1cc(C(=O)NC(=S)NCc2ccco2)cc(OC)c1OC | -26% (inactive) |
| Cc1nc(C)c(C(=O)N(c2ccc(C)c(C)c2)C(C(=O)NCc2ccco2)c2ccccc2)s1 (stereo unspecified) | 29.1% (inactive) |
| O=C(CN1CCCCCC1)Nc1ccc(Br)cc1Br | 12.8% (inactive) |
| FC(F)(F)c1cccc(-c2cc3ccccc3nc2N2CCCC2)c1 | -10% (inactive) |
| COC(=O)c1ccc(C(=O)OC)c(NC(=S)N2CCCCC2)c1 | -4.3% (inactive) |
| Cn1sc(NC(=O)c2ccccc2)nc1=O | -7.1% (inactive) |
| N#CC1=C(N)N(c2ccc(F)cc2)C(=O)C1 | -25.3% (inactive) |
| O=C(CCc1ccc(S(=O)(=O)NC2CCCCC2)cc1)NCc1ccccc1 | -16.8% (inactive) |
| Cc1nn(Cc2ccccc2Cl)c(C)c1NC(=O)Cn1nc([N+](=O)[O-])c(Cl)c1C | -13.3% (inactive) |
| CC1CCc2c(c3ccccc3[nH]c2=O)O1 (stereo unspecified) | 3% (inactive) |
| Cc1n[nH]c(=O)n1-c1ccc(Oc2ccccc2)cc1 | 22.6% (inactive) |
| CC1=NN(C(=O)Cc2ccc(C)cc2)C(O)(c2cccnc2)C1 (stereo unspecified) | 5.3% (inactive) |
| N#C/C(=C1/CCCN1)c1ccccn1 | -5.5% (inactive) |
| C=CCNC(=S)NNc1ncnc2sc3c(c12)CC(C)(C)OC3 | -11.6% (inactive) |
| COc1cc(C2CC(=O)c3cnc(NC(C)=O)nc3C2)cc(OC)c1OC (stereo unspecified) | -1.6% (inactive) |
| CCCn1nnnc1NC(=O)COc1ccc(Cl)cc1C | 0.8% (inactive) |

| SMILES | inhibition |
| --- | --- |
| CC(Oc1ccc(-c2ccccc2)c(F)c1)c1ccn(S(=O)(=O)c2cccc3ccccc23)n1 (stereo unspecified) | 1.3% (inactive) |
| O=C1CCCC2=C1C(c1ccccc1)n1c(s/c(=C/c3cccc(F)c3)c1=O)=N2 (stereo unspecified) | 0.6% (inactive) |
| COc1ccc(/C=N/Nc2nc3ccccc3c(=O)[nH]2)cc1 | 0.1% (inactive) |
| COc1ccc(/C=C(/NC(=O)c2ccc(C)cc2)c2nc3ccccc3[nH]2)cc1OC | 24.6% (inactive) |
| COc1ccc(C(=O)N2CCc3cc(OC)c(OC)cc3C2c2cccc([N+](=O)[O-])c2)cc1 (stereo unspecified) | -0.9% (inactive) |
| COc1ccc(Oc2c(Cl)cnn(-c3ccccc3)c2=O)cc1 | -7.9% (inactive) |
| O=C(Cc1ccc(S(=O)(=O)N2CCOCC2)s1)NCCC(c1ccccc1)c1ccccc1 | 4.8% (inactive) |
| COc1ccc(Cl)cc1NC(=O)CN(C)C(=O)CNC(=O)C12CC3CC(CC(C3)C1)C2 | 16% (inactive) |
| COCCN1C(=O)c2oc3c(C)cc(C)cc3c(=O)c2C1c1cccc(O)c1 (stereo unspecified) | 53.6% (active) |
| O=C(NN1C(=O)C2C3C=CC(C4CC34)C2C1=O)c1ccc(Cl)cc1 (stereo unspecified) | -3.8% (inactive) |
| COc1ccc([N+](=O)[O-])cc1NC(=O)CCc1ccccc1 | 9.1% (inactive) |
| CCOC(=O)CSc1nc2sc3c(c2c(=O)[nH]1)CC(C)(C)OC3 | 4.9% (inactive) |
| O=c1c2ccccc2nc2n1C(CSc1ccc(Cl)cc1)CN2 (stereo unspecified) | -15.2% (inactive) |
| O=C(CSCc1c(Cl)cccc1Cl)NN1C(=O)c2ccccc2C1=O | 11.9% (inactive) |
| Cc1[nH]c2ccccc2c1C(=O)COC(=O)C(C)C | -13% (inactive) |
| O=C(CCc1ccc(S(=O)(=O)N2CCOCC2)cc1)Nc1ccc2ccccc2c1 | -5% (inactive) |
| Cc1cc(C)cc(OCC(=O)Nc2nc3ccc([N+](=O)[O-])cc3s2)c1 | -19.8% (inactive) |
| O=C1COc2ccc(NC(=O)N3CCN(c4ccc(F)cc4)CC3)cc2N1 | -1.9% (inactive) |
| O=C(Nc1cccc2ncccc12)C(Cl)(Cl)Cl | 17.1% (inactive) |
| Cc1ccc(N2CCN(/N=C/c3cccs3)CC2)cc1 | -35.9% (inactive) |
| CCCCOC(=O)NCN1C(=O)C2C3C=CC(C3)C2C1=O (stereo unspecified) | 11.5% (inactive) |
| Cc1ccccc1OCc1nnc(SCC(=O)N2c3ccccc3Sc3ccc(Cl)cc32)o1 | -79.4% (inactive) |
| O=C(c1ccccc1)c1cc(-c2ccccn2)c(N2CCOCC2)s1 | -8.8% (inactive) |
| O=C(Cn1ccc([N+](=O)[O-])n1)NCc1cccs1 | -5.1% (inactive) |

| SMILES | inhibition |
| --- | --- |
| O=C(CCCN1C(=O)c2cccc3cccc(c23)C1=O)N1CCN(Cc2ccc3c(c2)OCO3)CC1 | 21% (inactive) |
| Cc1ccc(NC(=S)NC2CCCC2)cc1 | 0.9% (inactive) |
| COc1ccc(O)c(C=Nc2cc(C)on2)c1 | 73.6% (active) |
| COc1cc(C2C(C(=O)OCCC#N)=C(C)NC3=C2S(=O)(=O)c2ccccc23)cc(OC)c1OC (stereo unspecified) | -21.9% (inactive) |
| Cn1c2c(c(=O)n(C)c1=O)[C@@H]1c3c(ccc4ccccc34)OC[C@@H]1CO2 | 8.1% (inactive) |
| CC(C)(C)c1cc2cccnc2n1Cc1ccccc1 | -13.7% (inactive) |
| O=C(Nc1ccccc1)O/N=C1\CCCCC1c1ccc([N+](=O)[O-])cc1[N+](=O)[O-] (stereo unspecified) | -8.4% (inactive) |
| Cc1c(CCO)c(=O)[nH]n1C(=O)c1c(F)cccc1F | 14.6% (inactive) |
| c1ccc2c(CSCc3nc4ccccc4[nH]3)cccc2c1 | -12.1% (inactive) |
| COc1ccccc1C(=O)NN1C(=O)C2C3C=CC(O3)C2C1=O (stereo unspecified) | -1% (inactive) |
| NC(=O)C1(N2CCCCC2)CCN(C(=S)Nc2ccc(Cl)cc2)CC1 | -20.4% (inactive) |
| Cc1ccc(-c2nnc(C)c(N3CC(C)OC(C)C3)n2)cc1 (stereo unspecified) | 9.5% (inactive) |
| COCCCNC(NC(=O)c1ccc(C)cc1)C(Cl)(Cl)Cl (stereo unspecified) | -4.7% (inactive) |
| C=CCn1c(-c2ccc(Cl)cc2)ccc(C#N)c1=O | -30.7% (inactive) |
| CC(CNc1ccc([N+](=O)[O-])cc1)NC(=O)c1ccccc1Br (stereo unspecified) | -6.1% (inactive) |
| COc1cccc(NC(=O)C2c3cc(OC)c(OC)cc3C(=O)N(C)C2c2cccnc2)c1 (stereo unspecified) | 29% (inactive) |
| CCCSc1nsc(N)n1 | 8.5% (inactive) |
| Oc1ccccc1/C=N/n1c(-c2cccs2)n[nH]c1=S | -11.3% (inactive) |
| COc1ccccc1NC(=O)c1ccc2nc(N3C(=O)CCC3=O)sc2c1 | 19.2% (inactive) |
| CC(C)c1ccc(NC(=O)CCN2C(=O)c3ccc([N+](=O)[O-])cc3C2=O)cc1 | -2% (inactive) |
| O=C(Nc1ccccc1Cl)O/N=C(/c1ccccc1)c1ccccn1 | -5.5% (inactive) |
| C=CCNC(=O)c1sc(SC)cc1-c1ccc(Cl)cc1 | 7.4% (inactive) |
| O=C(Nc1ncc2c(n1)CC(c1ccco1)CC2=O)c1ccc(Cl)cc1 (stereo unspecified) | 100% (active) |
| O=C(/C=C/c1cc2c(cc1Br)OCO2)NCc1ccc(Cl)cc1 | 7.8% (inactive) |

| SMILES | inhibition |
| --- | --- |
| COc1cc(/C=N\NC(=O)C2C(=O)NCC2c2ccccc2)cc(OC)c1O (stereo unspecified) | 2% (inactive) |
| COc1ccccc1OCCNc1cc(N2CCOCC2)ccc1[N+](=O)[O-] | 5.1% (inactive) |
| Cc1cccc(CSc2nnc(NC(=O)CSc3nnc(C)s3)s2)c1 | -21.1% (inactive) |
| Cc1cc(C)c2c3c(sc2n1)C(c1ccccc1)C(C#N)=C(N)O3 (stereo unspecified) | 7.5% (inactive) |
| COC(=O)c1c(CCl)noc1C(=O)NC(C)C | -7% (inactive) |
| Cc1cc(N=CC2=C(O)CCCC2=O)no1 | 3.6% (inactive) |
| Cc1[nH]n(-c2ccccc2)c(=O)c1CCOC(=O)c1ccc(C(F)(F)F)cc1 | -0.4% (inactive) |
| CCc1cccc2c(C=C(C#N)C#N)cn(CC(=O)N3CCCCC3)c12 | 9.3% (inactive) |
| O=C(Nc1ccc(Cl)cc1)OCc1cc(-c2ccccc2)on1 | -6.9% (inactive) |
| CCCc1ccc(-c2c(C)sc(NC(=O)c3ccnn3C)c2C#N)cc1 | 10% (inactive) |
| CCOC(=O)N1CCN(c2c(NCCCN3CCCC(C)C3)c(=O)c2=O)CC1 (stereo unspecified) | 8.2% (inactive) |
| C=CCn1c(SCC(=O)c2c(N)n(C)c(=O)n(C)c2=O)nc2sc(CC)cc2c1=O | 2% (inactive) |
| CCOC(=O)c1nn(-c2cccc(C)c2)cc1C(=O)c1ccccc1 | 5.4% (inactive) |
| CC(C)c1ccc(/C=C/C(=O)NNC(=O)c2cccnc2)cc1 | 1.1% (inactive) |
| Nc1c(-c2ccc(F)cc2)cnc2ncnn12 | 21.9% (inactive) |
| Cc1cc(=O)oc2cc(OC(C)C(=O)Nc3ccc(N4CCOCC4)cc3)ccc12 (stereo unspecified) | 0.5% (inactive) |
| NC(=O)COc1ccc(/C=N/NC(=O)C2CCCN2S(=O)(=O)c2ccc(Cl)cc2)cc1 (stereo unspecified) | -7.7% (inactive) |
| C=CCOc1c2ccc(C(=O)N(CC)c3ccc(OC)cc3)cc2nn1C | 12.9% (inactive) |
| COc1ccc(C(=S)Nc2ccccc2)cc1 | 2.8% (inactive) |
| COC(=O)c1ccc(C2C(Oc3ccccc3C)C(=O)N2CCc2ccc(OC)c(OC)c2)cc1 (stereo unspecified) | 3.1% (inactive) |
| O=C(NC1CCCCC1)c1cc([N+](=O)[O-])ccc1N1CCOCC1 | -40.7% (inactive) |
| COc1cc(/C=N/O)cc(Br)c1OCc1cccc(Cl)c1 | -41.4% (inactive) |
| CC(Oc1ccc(F)cc1F)C(=O)/C=C/N(C)C (stereo unspecified) | -4.4% (inactive) |
| Cc1c(C(=O)NCc2ccccc2)cnn1-c1ccccc1 | -6.2% (inactive) |
